The list is not random: actives were taken first. Their share in the collection is about 2.8%.
MITF TRPM1 inh: inhibitors of MITF-dependent TRPM1 promoter reporter, primary screen, cell-based, SK-MEL-5, single point, luciferase; SK-MEL-5 TRPM1 promoter luciferase, 24 h; inhibition, % at 12.5 µM; actives 0.83% (n = 330,000);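 active = mean inhibition across replicates of 60% or more, whatever share of single replicates reaches that level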
HIF-2a block: HIF-2a reporter inhibitors, primary screen, luminescence, 786-0 RCC cells; 786-0 RCC cells HIF-2a reporter, luciferase luminescence, overnight; actives 0.72% (n = 360,000); AID 624352, 2012; inhibition, % at 18.8 µM;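 active = inhibition of the luminescence signal of 40% or more relative to plate controls, in a single-dose primary screen at 18.75 µM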
Peg3 promoter: Peg3 promoter-driven luciferase inhibitors, primary screen, cell-based, HeLa, luciferase luminescence. actives 1.7% (n = 360,000). AID 588405, 2011. HeLa PEG-Prom luciferase reporter, overnight. inhibition, % at 20 µM;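 active = inhibition of at least 50% at 20 µM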
PAX8 reporter: inhibitors of PAX8-driven TPO luciferase reporter, primary screen, RMG-I cells, single concentration | SteadyGlo, 24 h | inhibition, % at 12.6 µM | actives 1.2% (n = 360,000) | AID 652154, 2013;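 active = mean replicate inhibition at least 60% with every replicate also reaching 60%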;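 also: luciferase light reporting Pax8 driven TPO promoter activity; plate controls were median of neutral control wells for no effect and mitoxantrone controls for full effect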
Shn3 inh set2: reduction of Shn3 3'UTR firefly luciferase signal, primary screen, Schnurri-3 inhibitor project, cell-based, Clone20 osteoblasts, set 2. Clone20 osteoblast Shn3 3'UTR firefly luciferase, 24 h. inhibition, % at 12.5 µM. actives 0.52% (n = 360,000);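 active = mean inhibition of at least 75% with every replicate also reaching 75%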;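 also: 0% = median of neutral control wells and 100% = pilot-screen positive control compound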
LMP1 NFkB inh: EBV LMP1-driven NF-kappaB luciferase reporter inhibitors, primary screen, cell-based, luminescence, single point; LMP1-induced NF-kappaB luciferase reporter cells; inhibition, % at 12.5 µM; actives 0.69% (n = 350,000); AID 504558, 2011; in the data active = inhibition above about 41%;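 also: 0% = neutral control wells and 100% = reference inhibitor control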
Starred values were filed as active, the others as inactive; · = not tested or not shown; ! = a repeat was not active.

SMILES	MITF TRPM1 inh	HIF-2a block	Peg3 promoter	PAX8 reporter	Shn3 inh set2	LMP1 NFkB inh
C[C@H]1CN([C@@H](C)CO)C(=O)c2cccc(NC(=O)Nc3ccc(C(F)(F)F)cc3)c2O[C@@H]1CN(C)CC1CC1	·	·	·	-17.8	·	·
c1ccc2c(-c3ccncc3)c[nH]c2c1	-12.9	-31.1	-57.9	·	-9.0	76.6*
CS(=O)(=O)N1[C@@H](C#N)[C@H](c2ccccc2)[C@@H]1CO	·	·	·	-29.9	·	·
Cc1ccccc1OCc1nc2ccccc2c(=O)n1/N=C/c1cn[nH]c1-c1ccccc1	-26.4	-15.1	39.6	-44.4	-38.6	1.1
C[n+]1c2n(c3ccccc31)N=C(c1cc(C(C)(C)C)c(O)c(C(C)(C)C)c1)CS2	-0.3	2.3	85.8*	92.4*	89.7*	44.7*
CCN1/C(=C/c2ccc3cccc(C)c3[n+]2CC)Sc2ccccc21	72.2*	11.0	55.7*	·	50.6	-3.0
CCC(=O)N1[C@H](CO)[C@@H](c2ccccc2)[C@@H]1CN(C)C(=O)c1cccc(F)c1	·	·	·	5.9	·	·
CN(C[C@@H]1[C@@H](c2ccccc2)[C@H](CO)N1C(=O)C1CCC1)C(=O)c1ccccn1	·	·	·	0.8	·	·
CCC(=O)N1C[C@@H](C)[C@H](OC)CN(C)C(=O)c2ccc(NC(=O)C3CC3)cc2OC[C@@H]1C	·	·	·	4.9	·	·
COc1ccccc1CNC(=O)C[C@H]1C[C@@H]2c3cc(NC(=O)C4CCC4)ccc3O[C@@H]2[C@H](CO)O1	·	·	·	2.4	·	·
Cc1nc(Nc2ccc(C(=O)O)cc2)nc(Nc2ccc(C(=O)O)cc2)c1[N+](=O)[O-]	-2.4	6.0	11.2	-18.3	-4.6	-4.7
Cc1cc(C)n2c(=O)c3ccc(Cl)cc3nc2c1C#N	9.7	-17.8	7.9	21.5	-4.1	-4.6
CCCC#Cc1ccc2c(c1)[C@@H]1[C@@H](CCN1S(=O)(=O)c1cccc(F)c1)[C@@H](CO)N2C	·	·	·	66.6*	·	·
C[C@H]1CCCCO[C@H](CN(C)Cc2ccc(C(F)(F)F)cc2)[C@@H](C)CN([C@@H](C)CO)C(=O)c2cc(NS(=O)(=O)c3ccc(F)cc3)ccc2O1	·	·	·	88.8*	·	·
O=[N+]([O-])CC(c1ccc(F)cc1)c1c[nH]c2ccccc12 (centres undefined)	16.6	23.9	55.0*	43.0	-7.2	3.5
CSc1nc2c(cnn2-c2ccc(C)c(C)c2)c(=O)[nH]1	28.7	6.1	59.0*	16.7	-7.0	6.0
CC(C)NC(=O)N1C[C@@H]2[C@H](c3ccccc31)[C@H](CO)N2C(=O)c1ccccc1F	·	·	·	-15.9	·	·
C[C@H]1CCCCO[C@H](CN(C)Cc2ccc(Cl)c(Cl)c2)[C@@H](C)CN([C@@H](C)CO)C(=O)c2cc(NC(=O)Nc3ccc(C(F)(F)F)cc3)ccc2O1	·	·	·	78.3*	·	·
Cc1ccc(S(=O)(=O)N2C[C@@H]3CCCC[C@@H]3[C@@H](C)[C@H]2c2cn(Cc3ccccc3)c3ccccc23)cc1	49.3	-18.3	9.8	13.9	81.0	35.0
C[C@@H]1CN([C@@H](C)CO)C(=O)c2cc(NC(=O)Nc3ccc4c(c3)OCO4)ccc2O[C@@H](C)CCCCO[C@H]1CN(C)C(=O)Nc1ccccc1	·	·	·	-2.4	·	·
O=C1Nc2ccccc2/C1=N\N=C\C1=C(N2CCOCC2)C(=C\c2ccccc2)/CC1	19.7	21.4	77.4*	·	18.6	10.5
CC[C@]12c3[nH]c4ccc(Cl)cc4c3CCN1C(=O)[C@@H](CC(=O)NCC13CC4CC(CC(C4)C1)C3)C[C@@H]2C(=O)N1CCN(C(=O)c2ccco2)CC1	43.2	-24.2	67.3*	33.2	79.8	9.6
CCCCn1c(=N)n(CCOc2ccc(C)cc2)c2ccccc21	64.1*	17.0	100.1*	-13.9	32.2	-0.6
CCCN(C)C[C@H]1OCCCC[C@@H](C)Oc2ccc(NC(=O)C3CCCCC3)cc2C(=O)N([C@H](C)CO)C[C@H]1C	·	·	·	-10.6	·	·
CCCNC(=O)N1[C@H](C#N)[C@H](c2ccccc2C2=CCCC2)[C@@H]1CO	·	·	·	-0.2	·	·
SMILES	MITF TRPM1 inh	HIF-2a block	Peg3 promoter	PAX8 reporter	Shn3 inh set2	LMP1 NFkB inh
CCOC(=O)[C@]12CCCC=C1N(Cc1ccco1)C(=O)[C@H](CC(=O)N1CCN(C(=O)c3ccco3)CC1)C2	·	8.6	·	45.3	·	·
Cc1nnc2n(Cc3ccccc3)c(=O)c3c4c(sc3n12)COC(C)(C)C4	3.3	16.2	8.5	·	-15.1	0.8
CCCCn1c(=N)n(CC(O)COc2cccc(C)c2)c2ccccc21 (centres undefined)	0.6	6.6	69.7*	-11.4	77.2	-5.8
C[C@@H]1CCCCO[C@@H](CN(C)C(=O)c2ccccc2)[C@H](C)CN([C@H](C)CO)C(=O)c2cc(NC(=O)Nc3ccc(C(F)(F)F)cc3)ccc2O1	·	·	·	102.4*	·	·
CCc1nc(Nc2ccc(OC)c(OC)c2)c2nnn(Cc3ccccc3Cl)c2n1	71.2*	12.5	24.8	·	84.5	27.5
C[C@@H]1CN([C@@H](C)CO)C(=O)c2cc(NC(=O)Cc3cn(C)c4ccccc34)ccc2O[C@H]1CN(C)Cc1ccc(C(=O)O)cc1	·	·	·	2.7	·	·
O=C(Nc1ccccc1F)N[C@@H]1CC[C@@H](CCNC(=O)C2CCOCC2)O[C@@H]1CO	·	·	·	2.0	·	·
Cc1noc(C)c1S(=O)(=O)Nc1ccc2c(c1)C(=O)N([C@@H](C)CO)C[C@H](C)[C@@H](CN(C)Cc1ccc(C(F)(F)F)cc1)OCCCC[C@H](C)O2	·	-67.5	23.6	70.9*!	-5.9	6.7
O=C(/C=C/c1cccc([N+](=O)[O-])c1)c1ccco1	9.2	7.0	7.5	-29.0	-11.1	8.8
CCCCN(CC)CCNC(=O)c1ccc2c(Cl)c3c(nc2c1)CCC3	-3.8	-4.9	3.5	-8.7	-23.8	-2.9
CO[C@@H]1CN(C)C(=O)c2ccc(NS(=O)(=O)CC(F)(F)F)cc2OC[C@H](C)N(C(=O)c2ccc3c(c2)OCO3)C[C@H]1C	·	·	·	-25.5	·	·
COc1ccc2cc(C(=O)Nc3ccc(S(N)(=O)=O)cc3)sc(=O)c2c1OC	-6.1	1.6	78.8*	24.9	0.2	5.8
CC(=O)N(Cc1cc(=O)[nH]c2ccccc12)c1cccc(C)c1	13.5	19.0	28.4	·	7.0	-0.5
CCOc1ccccc1/C=C/c1onc(C)c1S(=O)(=O)N1CCC(C(=O)N(CC)CC)CC1	3.0	11.8	19.3	-6.5	-2.9	59.9*

Bioassay records (PubChem)
